# Laboratory results as given in PubChem BioAssay (NCATS).
# Where “and” joins values, the source holds several entries; their conditions need not be identical. Equal values may be shown once. Values without a mark were called inactive. Records with an inconclusive call do not appear. Calls of active or inactive are those of the source. Calls come from the whole dose curve; as a rule, active = well fitted curve in the direction sought with a large enough effect; inconclusive = small, poorly fitted or top-dose-only effect, or another doubt; inactive = no such curve, though single readings can be large; an effect the other way counts as inactive or inconclusive.
# Biological target: Cytochrome P450 3A4 (Homo sapiens) (UniProt P08684)
# Assay: qHTS Assay for Activators of Cytochrome P450 3A4 (AID 885); note: nearly all actives have a fitted effect of over 65% in size
# Conditions: recombinant CYP3A4, Luciferin-PPXE luminescence, 60 min; series mostly up to 57.1 µM; activity change, positive = activation: at the top concentration
# How it was run: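 Human CYP3A4 dealkylates Luciferin-PPXE to luciferin, which luciferase detection converts to light. Substrate was at its KM (25uM), buffer 200mM KPO4, reaction 60 min at RT.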
# Cytochrome P450 3A4 (Homo sapiens), sequence (P08684 whole entry, looked up): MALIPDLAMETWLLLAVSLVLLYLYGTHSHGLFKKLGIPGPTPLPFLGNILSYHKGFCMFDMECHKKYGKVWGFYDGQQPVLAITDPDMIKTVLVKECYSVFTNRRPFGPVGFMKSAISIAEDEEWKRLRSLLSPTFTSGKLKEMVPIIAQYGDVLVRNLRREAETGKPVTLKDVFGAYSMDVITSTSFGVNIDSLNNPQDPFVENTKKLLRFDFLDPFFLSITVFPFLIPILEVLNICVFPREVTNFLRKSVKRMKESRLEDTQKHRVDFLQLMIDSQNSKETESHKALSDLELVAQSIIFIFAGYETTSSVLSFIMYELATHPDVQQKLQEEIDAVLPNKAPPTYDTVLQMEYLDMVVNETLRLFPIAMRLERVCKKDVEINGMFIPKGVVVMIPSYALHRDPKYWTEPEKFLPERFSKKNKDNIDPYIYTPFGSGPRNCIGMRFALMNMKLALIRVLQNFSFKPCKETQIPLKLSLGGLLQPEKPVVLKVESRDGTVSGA
SMILES,"activity change, positive = activation",Potency
CCN1C(=O)[C@H]2[C@H]3[C@H](O)[C@H](O)C/C(=N/O[C@@H](C)c4cn([C@H](CO)Cc5ccccc5)nn4)[C@@H]3CC[C@@H]2C1=O,-35.2% [at 11.4 µM] and -33% [at 11.4 µM],
C/C(CCN1CCc2nc(-c3ccccc3)c(-c3ccccc3)cc2C1)=N\O[C@@H](C)c1cn([C@H](CO)Cc2ccccc2)nn1,-54.2% [at 11.4 µM] and -52.4% [at 11.4 µM],
C=CC[C@@H]1C=C[C@@H](O/N=C\C[C@@H]2C=C[C@H](OC(C)=O)[C@H](COC(C)=O)O2)[C@@H](CO)O1,-49.3% [at 11.4 µM],
CO[C@H]1COC(=O)C/C=C\[C@H](C)COC(=O)[C@@H](OCc2ccccc2)/C=C\[C@@H]1C,-41.2% [at 11.4 µM],
C/C(CCN1CCCCc2nc(C)c(C)cc21)=N\OC[C@@H](C)[C@H](OCc1ccccc1)C(C)C,-49.2% [at 11.4 µM],
COc1ccc(-c2coc3c(OC)c(OC)cc(O)c3c2=O)cc1,-50.7%,
CCc1cc2c(nc1CC)CCN(CC/C(C)=N/OC[C@@H](O)[C@@H]1O[C@@H]3OC(C)(C)O[C@@H]3[C@H]1O)C2,-30.5% [at 11.4 µM],
COc1ccc(-c2ccc3c(n2)CCCN3C[C@H](O)CN2CCCc3nc(-c4ccc(Br)cc4)ccc32)cc1,-31.9% [at 11.4 µM],
CC(C)C(=O)N[C@@H]1CCCN1C(=O)/C=C\c1ccccc1,-30.2% [at 11.4 µM],
C#CCCCO/N=C1/C[C@@H](O)[C@@H](O)[C@@H]2[C@@H]3C(=O)N(C4CCCCC4)C(=O)[C@H]3CC[C@H]12,-57% [at 11.4 µM],
C/C(CCN1CCc2nc(-c3ccccc3)c(-c3ccccc3)cc2C1)=N\O[C@@H](C)CN1CCCc2nc(C)c(C)cc21,-58.8% [at 11.4 µM],
COc1ccc(C2COc3c(ccc(O)c3OC)C2)c(OC)c1O (stereo not given),-58.2%,
CCCNC(=O)OC[C@@H]1O[C@H](CCON=C(C)C)C=C[C@@H]1Oc1ccc(OC)cc1,-58.2% [at 11.4 µM],
COc1cc(C2c3cc4c(cc3C(O)[C@H]3COC(=O)C23)OCO4)cc(OC)c1OC (stereo not given in full),,inactive
CC(C)=CCC/C(C)=C/CO/N=C1/[C@H]2O[C@@H]2[C@@H](O)[C@H]2[C@H]1CCn1c(=O)n(Cc3cc4c(cc3Cl)OCO4)c(=O)n12,-56.5% [at 11.4 µM],
COC1=CC(=O)C=C(OC)C1=O,-49.5%,

# Biological target: Cytochrome P450 2D6 (Homo sapiens) (UniProt P10635)
# Assay: qHTS Assay for Inhibitors and Substrates of Cytochrome P450 2D6 (AID 891); note: nearly all actives have a fitted effect of over 60% in size; note: potency is the fitted concentration of half-maximal effect;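 for activity change, negative = inhibition: luciferin methyl ether substrate demethylated by CYP2D6 with NADPH regeneration; % is set by controls: 0 for no effect and ±100 for the full control effect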
# Conditions: recombinant CYP2D6, luciferin-ME EGE luminescence; series mostly up to 11.4 µM; activity change, negative = inhibition: at the top concentration
# How it was run: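 Luminescent read-out of luciferin formed by 5 nM human CYP2D6 demethylating 30 uM Luciferin-ME EGE (Km level) over 60 min at room temperature after NADPH regeneration addition. Data normalized to full inhibition by 1.43 uM quinidine.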
# Cytochrome P450 2D6 (Homo sapiens), sequence (P10635 whole entry, looked up): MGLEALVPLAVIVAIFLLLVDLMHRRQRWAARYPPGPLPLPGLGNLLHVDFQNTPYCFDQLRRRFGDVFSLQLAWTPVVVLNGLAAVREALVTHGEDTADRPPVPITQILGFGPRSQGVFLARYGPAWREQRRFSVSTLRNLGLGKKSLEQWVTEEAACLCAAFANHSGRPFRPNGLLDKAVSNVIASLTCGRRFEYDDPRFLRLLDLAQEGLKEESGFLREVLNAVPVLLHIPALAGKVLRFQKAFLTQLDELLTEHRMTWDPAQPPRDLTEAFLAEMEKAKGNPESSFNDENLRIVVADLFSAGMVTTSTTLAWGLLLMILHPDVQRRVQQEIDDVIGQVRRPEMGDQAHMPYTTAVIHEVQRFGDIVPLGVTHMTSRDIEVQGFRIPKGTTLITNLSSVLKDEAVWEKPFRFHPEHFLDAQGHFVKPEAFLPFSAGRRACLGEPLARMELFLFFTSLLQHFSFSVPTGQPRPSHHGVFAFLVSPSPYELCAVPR
SMILES,Potency,"activity change, negative = inhibition [%]"
CC(=O)OC[C@H]1O[C@@H](O/N=C\[C@@H](C)[C@H](OCc2ccccc2)C(C)C)[C@H](OC(C)=O)[C@@H](OC(C)=O)[C@H]1OC(C)=O,3.98 µM (active),
CCN1C(=O)[C@H]2[C@@H]3[C@H](O)C=CC(=O)[C@H]3CC[C@H]2C1=O,,30
O=C1[C@@H]2[C@H]3[C@H](O)[C@H](O)C/C(=N/OCc4ccccc4)[C@@H]3CC[C@H]2C(=O)N1c1ccc(F)cc1F,,25.4
C#CCCCO/N=C1/[C@H]2O[C@@H]2[C@@H](O)[C@H]2[C@H]1CCn1c(=O)n(C)c(=O)n12,,25.2
CO[C@H]1COC(=O)CCC[C@H](C)[C@H](OC)COC(=O)C/C=C\[C@@H]1C,,23.2
CC(C)[C@H](NC(=O)OC(C)(C)C)[C@@H](O)CC(=O)OC(C)(C)C,3.16 µM (active),
CCOC(=O)CCN1C(=O)[C@H]2[C@H]3[C@H](O)[C@H](O)C/C(=N/O[C@@H]4O[C@@H](COC(C)=O)[C@@H](OC(C)=O)[C@@H](OC(C)=O)[C@H]4OC(C)=O)[C@@H]3CC[C@@H]2C1=O,3.16 µM (active),
CC(C)(C)N1C(=O)[C@H]2[C@@H]3[C@H](O)[C@H](O)CC(=O)[C@H]3CC[C@H]2C1=O,,26.7
CCOC(=O)N/N=C1/C[C@@H](O)[C@@H](O)[C@@H]2[C@@H]3C(=O)N(C4CCCCC4)C(=O)[C@H]3CC[C@@H]12,,26.9
CC(C)=CCC/C(C)=C/CO/N=C1/C[C@@H](O)[C@@H](O)[C@@H]2[C@@H]3C(=O)N(C(C)(C)C)C(=O)[C@H]3CC[C@H]12,,32.2
COC(=O)C/C=C\[C@@H](C)[C@@H](/C=N\OC[C@@H](O)COCc1ccco1)OC,,30.1
CC(C)=NOC[C@@H](O)COCc1ccco1,,28.9
C[C@@H](c1ccccc1)N1C(=O)[C@H]2[C@@H]3[C@H](O)C=CC(=O)[C@H]3CC[C@H]2C1=O,,30.6
CCOC(=O)CCN1C(=O)[C@H]2[C@H]3[C@H](O)[C@H](O)C/C(=N/O[C@@H]4O[C@@H](COC(C)=O)[C@@H](OC(C)=O)[C@@H](OC(C)=O)[C@H]4OC(C)=O)[C@H]3CC[C@@H]2C1=O,3.16 µM (active),
O=C(N/N=C1/C[C@@H](O)[C@@H](O)[C@@H]2[C@@H]3C(=O)N(Cc4ccccc4)C(=O)[C@H]3CC[C@H]12)OCc1ccccc1,,23.2
CCOC(=O)N/N=C1/C[C@@H](O)[C@@H](O)[C@@H]2[C@@H]3C(=O)N(Cc4ccccc4)C(=O)[C@H]3CC[C@@H]12,,21.6
CC(=O)OC[C@@H]1O[C@@H](O/N=C2/C[C@@H](O)[C@@H](O)[C@@H]3[C@@H]4C(=O)N(Cc5ccccc5)C(=O)[C@H]4CC[C@H]23)[C@H](OC(C)=O)[C@H](OC(C)=O)[C@@H]1OC(C)=O,3.16 µM (active),
CC(=O)OC[C@@H]1O[C@@H](O/N=C2/C[C@@H](O)[C@@H](O)[C@@H]3[C@@H]4C(=O)N(Cc5ccccc5)C(=O)[C@H]4CC[C@@H]23)[C@H](OC(C)=O)[C@H](OC(C)=O)[C@@H]1OC(C)=O,3.98 µM (active),
CC(=O)OC[C@@H]1O[C@@H](O/N=C2/C[C@@H](O)[C@@H](O)[C@@H]3[C@H]4C(=O)N(c5ccc(F)cc5F)C(=O)[C@@H]4CC[C@H]23)[C@H](OC(C)=O)[C@H](OC(C)=O)[C@@H]1OC(C)=O,3.16 µM (active),
CO[C@@H]1COC(=O)CCC[C@@H](C)[C@H](OC)COC(=O)CCC[C@H]1C,,34.5
CCc1cc2c(nc1CC)CCN(CC/C(C)=N/O[C@@H]1O[C@H](COC(C)=O)[C@H](OC(C)=O)[C@H](OC(C)=O)[C@H]1OC(C)=O)C2,3.98 µM (active),
CC(=O)OC[C@@H]1O[C@H](C/C=N\O[C@@H]2O[C@H](COC(C)=O)[C@@H](OC(C)=O)[C@H](OC(C)=O)[C@H]2OC(C)=O)C=C[C@@H]1OC(C)=O,3.98 µM (active),
CO[C@@H]1COC(=O)CC=C[C@@H](C)[C@@H]2C=C[C@H](O)[C@@H](COC(=O)[C@H](C)NC(=O)CC=C[C@H]1C)O2,,36.6
CO[C@@H]1COC(=O)C/C=C\[C@H](C)COC(=O)[C@H](C)NC(=O)C/C=C\[C@H]1C,,27.4
